{"source": "PubChem BioAssay AID651558", "about": "(National Center for Advancing Translational Sciences (NCATS), 2012)", "note": "About 480 (40%) of roughly 1,200 compounds were called active. About 29% were inconclusive and are not listed. The call rests on the fitted dose curve; in most records, active means well fitted inhibition curve with a large enough effect; inconclusive means small, poorly fitted or top-dose-only effect; inactive means no such curve, though single readings can be large or run the other way. Some of the results follow. Potency means the concentration at half of the fitted maximal effect."}
{"test": "qHTS Assay to Find Inhibitors of Chronic Active B-Cell Receptor Signaling: Hit Validation in Primary Screen; further: nearly all actives have a fitted effect of over 75% in size", "settings": "ABC-DLBCL IkB-luc/CBR ratio luminescence, 4 h; series mostly up to 46.1 µM", "description": "Diffuse large B-cell lymphoma (DLBCL) is the most common category of non-Hodgkin lymphoma, with ~20,000 new cases per year in the United States. DLBCL should be regarded as a collection of different neoplasms. Microarray gene expression analysis has defined two principal types of DLBCL, named for their similarity to normal B cell stages or activation states: a germinal center B-cell (GCB) type, and an activated B-cell (ABC) type. In ABC-DLBCL, a constitutive high-level activity of the NF-kappaB family of transcription factors has been observed (1) and NF-kappaB target genes are more highly expressed in ABC primary tumors than in GCB tumors. Functional studies have shown a constitutive high-level activity of the IkappaB (inhibitor of kappa-B) kinase (IKK) complex. […] Further analysis of DLBCL primary tumors for NF-kappaB target gene expression imply that although CARD11 is required for constitutive IKK activity in all ABC-DLBCL lines, mutations in CARD11 may be the root cause of IKK activation only in lines or tumors with such mutations. In other words, CARD11 mutations may explain NF-kappaB activation in only 10% of ABC-DLBCL cases. […] This process has been termed 'chronic active BCR signaling' (CABS). The goal of this screen is to find small-molecule inhibitors of the CABS pathway found in ABC-DLBCL lines using a cell-based assay that measures IkappaBalpa stability, which has already been extensively validated in the OCI-Ly3 line (PubChem AID:445; REF: 4). […] A cell-sensor assay for I-kappa-B-alpha stabilization has been developed. The assay uses green (CBG68) and red (CBR) emitting beetle luciferases [Chroma-GloTM developed by Promega Corp.] where the green luciferase is fused to IkappaBalpha and the red luciferase is present in its native state. Both luciferase genes are stably present in the TMD8 human ABC DLBCL cell line, but their expression is under the control of tetracycline-inducible promoters. Following the addition of doxycycline to induce expression of the luciferases, the green luminescence in control cultures rises only slowly because the CBG fusion partner IkappaBalpha is targeted by IKK activity for rapid degradation. In contrast, green luminescence rises rapidly in the presence of proteasome inhibitors or IKK inhibitors. The rise in red luminescence of CBR is not affected by proteasome or IKK inhibitors, and serves as normalization for cell number and nonspecific effects. Compounds were screened as a concentration-titration series that ranged from 46 uM to 3 nM. NIH Molecular Libraries Probe Production Network [MLPCN] NIH Chemical Genomics Center [NCGC] MLPCN Grant: R03 DA031086 PI Name: Dr. R. Eric Davis\nCells were seeded in 1536-well plates at 5000 cells/4uL in IMDM medium containing 0.5% FBS, w/o phenol red, 1% penicillin/streptomycin. Then, 23 nL of compounds or DMSO were delivered to each well using a pin tool. One uL 20ng/ml doxycycline was then dispensed into white solid 1536-well plates and the plates were incubated at 37C/5% C02 in a cell incubator for 4 hrs. Then 4 uL luminescent substrate mix (in-house prepared: 150 mM Tris-Cl, pH 7.6, 3 mM MgCl2, 1% Triton X-100, 5 mM DTT, 0.2 mM CoA, 0.15 mM ATP, 5 mM D-luciferin, final concentrations) was added to each well. The plate was incubated at r.t. for 10-15 min. The plates were measured on a ViewLux plate reader for green luminescence (540/20 nm filter) and red luminescence (618/8 nm filter). The green and red luminescent signals were corrected for red and green luminescence filter overlap using previously determined filter calibration constants (determined using the procedure outlined in the Promega Technical Manual; REF 4). The %Activity was determined from the ratio of corrected green/red luminescent values. MG132 were used as control. Green luminescent and ratio %Activity was determined by normalizing to the difference in signal between basal cells (0% Activity) and cells incubated with 10 uM of the proteasome inhibitor MG-132 (100% Activity). […]"}
{"smiles": "O=S1(=O)C=C(Sc2nc3cc(Cl)ccc3o2)c2ccccc21", "Potency": "16.4 µM (active)"}
{"smiles": "Cc1cc(C(=O)OCC(=O)NCc2ccco2)c(C)n1-c1ccc(F)cc1", "Potency": "inactive"}
{"smiles": "O=C(Oc1c(CN2CCOCC2)cc(Cl)c2cccnc12)c1ccc(F)cc1", "Potency": "inactive"}
{"smiles": "CCOc1ccccc1C1C2=C(COC2=O)Nc2cc3c(cc21)OCO3", "note": "(configuration not stated)", "Potency": "1.3 µM (active)"}
{"smiles": "COc1cc(C(=O)O/N=C(\\N)c2ccc([N+](=O)[O-])cc2)cc(OC)c1OC", "Potency": "inactive"}
{"smiles": "Cc1c(CCC(=O)N2CCC(C(=O)O)(c3ccccc3)CC2)c(=O)oc2cc3oc4c(c3cc12)CCCC4", "Potency": "inactive"}
{"smiles": "Cc1ccc(S(=O)(=O)Nc2cccc(-c3ccc4nncn4n3)c2)cc1", "Potency": "16.4 µM (active)"}
{"smiles": "O=C1NC(=O)C(=C2CCCCCC2)S1", "Potency": "inactive"}
{"smiles": "Oc1cccc(Nc2nc(N3CCOCC3)nc(N3CCOCC3)n2)c1", "Potency": "8.2 µM (active)"}
{"smiles": "COc1ccc(-c2nn(C)c(=O)c3ccccc23)cc1CNS(C)(=O)=O", "Potency": "inactive"}
{"smiles": "O=C(COc1ccccc1-c1ccccc1)N/N=C/c1ccc2ccccc2c1", "Potency": "0.651 µM (active)"}
{"smiles": "CCOc1ccc2[nH]c(C(=O)N/N=C/c3ccc(OC)cc3)cc2c1", "Potency": "2.91 µM (active)"}
{"smiles": "C/C(=N\\N1C(=O)c2ccccc2NC1c1ccco1)c1ccccc1O", "note": "(configuration not stated)", "Potency": "inactive"}
{"smiles": "COc1cc(-c2noc(C)c2-c2ccc(N(C)C)nc2)cc(OC)c1OC", "Potency": "2.31 µM (active)"}
{"smiles": "Nc1ncnc2c1ncn2[C@@H]1O[C@H](CNCc2cccc(C#Cc3ccccc3)c2)[C@@H](O)[C@H]1O", "Potency": "inactive"}
{"smiles": "Cc1ccccc1OCCc1c(C)[nH]c(=S)[nH]c1=O", "Potency": "11.6 µM (active)"}
{"smiles": "COc1ccccc1N1CCN(C(=O)c2cc(=O)c3cc(C)cc(C)c3o2)CC1", "Potency": "1.03 µM (active)"}
{"smiles": "COc1ccc(CCNCC(O)COc2cccc(Br)c2)cc1", "note": "(configuration not stated)", "Potency": "inactive"}
{"smiles": "Oc1[nH]c2ccccc2c1N=NC(=S)N1CCOCC1", "Potency": "inactive"}
{"smiles": "Cc1ccc(C(=O)c2cc([N+](=O)[O-])ccc2N2CCCCC2)cc1", "Potency": "2.31 µM (active)"}
{"smiles": "COc1ccccc1NC(=O)N1CCC(c2nc3cc(C)c(C)cc3[nH]2)CC1", "Potency": "5.17 µM (active)"}
{"smiles": "COc1cc(OC)cc(-c2cc3cc4c(cc3cn2)OCO4)c1", "Potency": "3.66 µM (active)"}
{"smiles": "O=C1CC(c2ccccc2)Cc2nc3ncnn3cc21", "note": "(configuration not stated)", "Potency": "inactive"}
{"smiles": "COc1cc(-c2noc(C)c2C#Cc2ccsc2)cc(OC)c1OC", "Potency": "8.2 µM (active)"}
{"smiles": "O=C(Nc1ncc(Cc2ccc(SC(F)F)cc2)s1)c1ccccc1", "Potency": "18.4 µM (active)"}
{"smiles": "OC[C@H]1O[C@@H](n2cnc3c(NC4CCCC4)ncnc32)[C@H](O)[C@@H]1O", "Potency": "1.84 µM (active)"}
{"smiles": "CCCCC(=O)O[C@]1(C(=O)CO)CC[C@H]2[C@@H]3CCC4=CC(=O)CC[C@]4(C)[C@H]3[C@@H](O)C[C@@]21C", "Potency": "inactive"}
